What all share (experiment): DAPPL (digital affinity profiling via proximity ligation, sequencing); 10 mM Tris-HCl pH 7.5, 50 mM NaCl, 1 mM DTT, 4% glycerol, room temperature, 30 min; GST-TFs on glutathione beads, 16-mer random dsDNA library, 0.1% formaldehyde crosslink after washing; high values mean tight binding
Test [1] deals with T1, FEV (Homo sapiens, UniProt Q99581 1-238).
T1 sequence: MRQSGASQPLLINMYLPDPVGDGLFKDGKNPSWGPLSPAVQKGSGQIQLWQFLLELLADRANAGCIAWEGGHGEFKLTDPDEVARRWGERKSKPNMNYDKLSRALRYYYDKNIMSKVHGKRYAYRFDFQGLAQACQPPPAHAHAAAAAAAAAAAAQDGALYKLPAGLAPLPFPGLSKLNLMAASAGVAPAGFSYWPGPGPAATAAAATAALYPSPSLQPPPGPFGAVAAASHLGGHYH
Conditions: protein: recombinant; tags: N-terminal GST; dsDNA, one strand shown. In short, it runs like this: (§1)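 Human transcription factors carrying a GST fusion were produced in yeast, bound to glutathione beads, tagged with DNA barcodes and pooled together with a tag-only sample. Each pool was held with 200 nmole of a random double-stranded 16-mer DNA library in Tris/NaCl/DTT/glycerol buffer for 30 min at room temperature, then washed, crosslinked in 0.1% formaldehyde, proximity-ligated with BsaI/T4 ligase (1 h, 37 °C), PCR-amplified and sequenced on an Illumina NextSeq500. Binding signal is the read frequency of each hexamer for a given factor divided by its frequency in the tag-only sample.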

Test [2] has as its target ETV5 (Homo sapiens, UniProt P41161 1-510). Conditions: protein: recombinant; tags: N-terminal GST; dsDNA, one strand shown. The method, boiled down:
as §1

For test [3], the target named is HSF1 (Homo sapiens, UniProt Q00613 1-529). The settings on record: protein: recombinant; tags: N-terminal GST; chain copies: 3; dsDNA, one strand shown. In short, it runs like this: as §1
HSF1, sequence (Q00613 whole entry): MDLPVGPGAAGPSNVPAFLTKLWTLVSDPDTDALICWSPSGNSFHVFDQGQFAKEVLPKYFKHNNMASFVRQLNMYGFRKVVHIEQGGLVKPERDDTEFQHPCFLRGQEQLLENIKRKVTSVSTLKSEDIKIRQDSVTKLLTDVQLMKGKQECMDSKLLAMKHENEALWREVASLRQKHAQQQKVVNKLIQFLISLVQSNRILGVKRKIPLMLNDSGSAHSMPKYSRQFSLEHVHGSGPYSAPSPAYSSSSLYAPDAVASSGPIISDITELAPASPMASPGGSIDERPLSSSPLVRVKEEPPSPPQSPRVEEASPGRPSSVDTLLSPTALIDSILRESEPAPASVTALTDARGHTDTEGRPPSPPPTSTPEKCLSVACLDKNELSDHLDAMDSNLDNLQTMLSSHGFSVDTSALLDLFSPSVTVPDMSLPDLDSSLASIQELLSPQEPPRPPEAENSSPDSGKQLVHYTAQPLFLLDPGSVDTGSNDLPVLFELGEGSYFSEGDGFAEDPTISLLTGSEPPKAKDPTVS
The target in test [4] is T2, SPIC (Homo sapiens, UniProt Q8N5J4 1-248).
T2 sequence: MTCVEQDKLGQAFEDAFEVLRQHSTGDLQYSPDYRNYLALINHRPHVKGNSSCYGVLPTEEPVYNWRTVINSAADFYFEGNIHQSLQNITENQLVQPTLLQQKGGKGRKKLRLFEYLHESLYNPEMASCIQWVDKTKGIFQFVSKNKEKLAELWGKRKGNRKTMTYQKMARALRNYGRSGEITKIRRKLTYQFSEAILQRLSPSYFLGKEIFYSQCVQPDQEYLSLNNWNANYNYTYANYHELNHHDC
The settings on record: protein: recombinant; tags: N-terminal GST; dsDNA, one strand shown. In short, it runs like this:
as §1

Test [5] has as its target ELF4 (Homo sapiens, UniProt Q99607 1-663). The settings on record: protein: recombinant; tags: N-terminal GST; dsDNA, one strand shown. In short, it runs like this: as §1
Test [6] addresses T3, ELK4 (Homo sapiens, UniProt P28324-2 1-405).
T3 sequence: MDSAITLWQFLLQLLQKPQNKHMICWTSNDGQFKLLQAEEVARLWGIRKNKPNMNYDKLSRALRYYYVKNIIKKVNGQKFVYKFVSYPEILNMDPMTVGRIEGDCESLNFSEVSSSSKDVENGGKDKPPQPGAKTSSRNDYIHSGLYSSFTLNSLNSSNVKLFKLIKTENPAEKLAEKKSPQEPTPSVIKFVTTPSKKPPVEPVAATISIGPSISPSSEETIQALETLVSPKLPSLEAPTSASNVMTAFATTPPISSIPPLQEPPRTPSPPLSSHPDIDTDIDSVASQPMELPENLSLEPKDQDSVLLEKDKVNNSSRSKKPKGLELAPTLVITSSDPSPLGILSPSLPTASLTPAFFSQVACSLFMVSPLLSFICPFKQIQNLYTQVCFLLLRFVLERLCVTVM
The settings on record: protein: recombinant; tags: N-terminal GST; dsDNA, one strand shown. In short, it runs like this:
as §1

Test [7] has as its target T4, ETV2 (Homo sapiens, UniProt O00321 1-342).
T4 sequence: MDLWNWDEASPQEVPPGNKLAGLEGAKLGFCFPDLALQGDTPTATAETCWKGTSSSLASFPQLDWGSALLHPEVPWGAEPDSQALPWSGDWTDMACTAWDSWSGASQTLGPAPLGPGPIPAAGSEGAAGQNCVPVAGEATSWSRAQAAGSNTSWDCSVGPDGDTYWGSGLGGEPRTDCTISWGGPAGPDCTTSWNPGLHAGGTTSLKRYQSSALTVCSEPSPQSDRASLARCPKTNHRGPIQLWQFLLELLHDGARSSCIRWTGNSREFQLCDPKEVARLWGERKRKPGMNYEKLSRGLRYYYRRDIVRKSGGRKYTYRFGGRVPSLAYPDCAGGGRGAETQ
Conditions: protein: recombinant; tags: N-terminal GST; dsDNA, one strand shown. In short, it runs like this:
as §1

The target of test [8] is T5, ELF3 (Homo sapiens, UniProt P78545 1-371).
T5 sequence: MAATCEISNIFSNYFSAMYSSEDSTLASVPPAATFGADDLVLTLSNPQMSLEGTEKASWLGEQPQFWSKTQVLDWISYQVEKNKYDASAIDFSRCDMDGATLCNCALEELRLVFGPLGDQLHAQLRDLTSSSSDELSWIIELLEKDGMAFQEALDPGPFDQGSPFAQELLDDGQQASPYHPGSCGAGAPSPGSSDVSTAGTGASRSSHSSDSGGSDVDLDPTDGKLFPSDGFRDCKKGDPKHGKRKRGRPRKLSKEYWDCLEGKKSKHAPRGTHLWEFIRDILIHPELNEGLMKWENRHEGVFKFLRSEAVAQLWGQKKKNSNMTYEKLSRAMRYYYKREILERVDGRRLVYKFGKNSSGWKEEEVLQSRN
The settings on record: protein: recombinant; tags: N-terminal GST; dsDNA, one strand shown. The method, boiled down:
as §1

The target of test [9] is CRX (Homo sapiens, UniProt O43186 1-299). Conditions: protein: recombinant; tags: N-terminal GST; dsDNA, one strand shown. The method, boiled down:
as §1

Test [10] concerns the target ETV1 (Homo sapiens, UniProt P50549 1-477). Conditions: protein: recombinant; tags: N-terminal GST; dsDNA, one strand shown. In short, it runs like this: as §1
The target of test [11] is T6, ERF (Homo sapiens, UniProt P50548 1-548).
T6 sequence: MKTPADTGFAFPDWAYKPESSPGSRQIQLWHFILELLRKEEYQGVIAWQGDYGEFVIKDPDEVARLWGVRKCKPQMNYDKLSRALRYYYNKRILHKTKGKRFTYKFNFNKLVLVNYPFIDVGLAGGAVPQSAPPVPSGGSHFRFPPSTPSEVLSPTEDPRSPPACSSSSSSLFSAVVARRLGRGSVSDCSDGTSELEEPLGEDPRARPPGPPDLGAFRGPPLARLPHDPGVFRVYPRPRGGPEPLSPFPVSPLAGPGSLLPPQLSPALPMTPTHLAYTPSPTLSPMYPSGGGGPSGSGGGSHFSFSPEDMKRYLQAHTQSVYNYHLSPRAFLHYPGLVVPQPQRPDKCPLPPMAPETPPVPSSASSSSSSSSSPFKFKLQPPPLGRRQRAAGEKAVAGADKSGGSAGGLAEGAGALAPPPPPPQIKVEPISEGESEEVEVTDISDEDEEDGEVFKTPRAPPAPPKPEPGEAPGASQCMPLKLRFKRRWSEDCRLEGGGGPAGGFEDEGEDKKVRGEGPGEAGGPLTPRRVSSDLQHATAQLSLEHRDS
The settings on record: protein: recombinant; tags: N-terminal GST; dsDNA, one strand shown. In short, it runs like this: as §1

Test [12] addresses T7, ETV3L (Homo sapiens, UniProt Q6ZN32 1-361).
T7 sequence: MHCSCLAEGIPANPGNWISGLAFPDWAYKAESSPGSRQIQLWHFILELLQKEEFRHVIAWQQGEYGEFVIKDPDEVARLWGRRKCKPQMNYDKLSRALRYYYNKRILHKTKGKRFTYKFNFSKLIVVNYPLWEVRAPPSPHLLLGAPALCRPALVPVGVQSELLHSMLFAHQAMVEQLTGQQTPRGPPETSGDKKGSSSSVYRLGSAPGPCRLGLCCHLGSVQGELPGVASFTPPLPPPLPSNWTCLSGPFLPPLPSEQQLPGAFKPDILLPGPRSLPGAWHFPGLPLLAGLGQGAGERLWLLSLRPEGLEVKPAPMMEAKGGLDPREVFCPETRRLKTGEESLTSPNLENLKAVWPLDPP
Conditions: protein: recombinant; tags: N-terminal GST; dsDNA, one strand shown. The method, boiled down: as §1

The target of test [13] is T8, ETS2 (Homo sapiens, UniProt P15036 1-469).
T8 sequence: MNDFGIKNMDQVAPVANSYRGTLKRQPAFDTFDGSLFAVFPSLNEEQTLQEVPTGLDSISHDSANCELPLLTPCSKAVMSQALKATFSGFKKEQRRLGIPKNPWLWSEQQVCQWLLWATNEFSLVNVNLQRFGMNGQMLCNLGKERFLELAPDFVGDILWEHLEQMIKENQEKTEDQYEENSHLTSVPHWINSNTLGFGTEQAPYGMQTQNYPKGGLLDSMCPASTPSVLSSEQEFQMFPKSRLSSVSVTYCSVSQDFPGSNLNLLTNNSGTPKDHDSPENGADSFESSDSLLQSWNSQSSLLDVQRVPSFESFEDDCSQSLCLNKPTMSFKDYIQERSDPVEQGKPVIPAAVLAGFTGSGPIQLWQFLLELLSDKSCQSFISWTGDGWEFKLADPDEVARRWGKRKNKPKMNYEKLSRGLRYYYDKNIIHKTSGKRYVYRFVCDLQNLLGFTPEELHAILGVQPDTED
Conditions: protein: recombinant; tags: N-terminal GST; dsDNA, one strand shown. The method, boiled down:
as §1

The target in test [14] is T9, SPDEF (Homo sapiens, UniProt O95238 1-335).
T9 sequence: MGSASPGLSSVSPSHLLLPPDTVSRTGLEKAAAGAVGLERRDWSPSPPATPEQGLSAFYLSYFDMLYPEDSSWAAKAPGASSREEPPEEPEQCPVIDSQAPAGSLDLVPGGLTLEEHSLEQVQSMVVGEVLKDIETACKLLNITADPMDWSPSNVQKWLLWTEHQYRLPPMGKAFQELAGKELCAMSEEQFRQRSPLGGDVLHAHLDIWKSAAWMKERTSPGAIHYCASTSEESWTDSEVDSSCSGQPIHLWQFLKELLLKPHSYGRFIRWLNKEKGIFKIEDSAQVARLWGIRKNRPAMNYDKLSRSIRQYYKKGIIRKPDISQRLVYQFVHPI
The settings on record: protein: recombinant; tags: N-terminal GST; dsDNA, one strand shown. The method, boiled down: as §1

In test [15] the target is T10, ETV7 (Homo sapiens, UniProt Q9Y603 1-341).
T10 sequence: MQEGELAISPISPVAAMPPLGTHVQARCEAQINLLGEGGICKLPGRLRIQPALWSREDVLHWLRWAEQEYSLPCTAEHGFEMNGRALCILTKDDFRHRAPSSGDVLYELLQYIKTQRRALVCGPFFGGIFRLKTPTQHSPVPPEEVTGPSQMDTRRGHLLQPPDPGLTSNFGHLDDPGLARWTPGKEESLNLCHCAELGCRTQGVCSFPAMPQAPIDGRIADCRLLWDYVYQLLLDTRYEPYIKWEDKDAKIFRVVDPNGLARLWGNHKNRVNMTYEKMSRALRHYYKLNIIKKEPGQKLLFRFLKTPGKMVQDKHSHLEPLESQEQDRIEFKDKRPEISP
The settings on record: protein: recombinant; tags: N-terminal GST; dsDNA, one strand shown. In short, it runs like this:
as §1

In test [16] the target is T11, ELF5 (Homo sapiens, UniProt Q9UKW6-2 1-255).
T11 sequence: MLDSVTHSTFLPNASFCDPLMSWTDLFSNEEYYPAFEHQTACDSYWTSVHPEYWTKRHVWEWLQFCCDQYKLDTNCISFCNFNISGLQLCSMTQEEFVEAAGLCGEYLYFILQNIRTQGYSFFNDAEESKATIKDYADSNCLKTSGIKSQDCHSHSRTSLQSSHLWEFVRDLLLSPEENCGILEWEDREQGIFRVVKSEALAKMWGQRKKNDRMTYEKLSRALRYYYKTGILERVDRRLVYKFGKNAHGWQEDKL
The settings on record: protein: recombinant; tags: N-terminal GST; dsDNA, one strand shown. In short, it runs like this: as §1

Test [17] concerns the target T12, ETV3 (Homo sapiens, UniProt P41162-2 1-143).
T12 sequence: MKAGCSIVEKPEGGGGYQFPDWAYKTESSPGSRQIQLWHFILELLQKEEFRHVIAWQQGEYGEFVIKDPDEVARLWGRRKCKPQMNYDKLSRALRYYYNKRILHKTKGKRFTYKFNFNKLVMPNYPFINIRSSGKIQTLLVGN
The settings on record: protein: recombinant; tags: N-terminal GST; dsDNA, one strand shown. The method, boiled down: as §1

The target in test [18] is ETV6 (Homo sapiens, UniProt P41212 1-452). Conditions: protein: recombinant; tags: N-terminal GST; dsDNA, one strand shown. The method, boiled down: as §1
ETV6, sequence (P41212 whole entry): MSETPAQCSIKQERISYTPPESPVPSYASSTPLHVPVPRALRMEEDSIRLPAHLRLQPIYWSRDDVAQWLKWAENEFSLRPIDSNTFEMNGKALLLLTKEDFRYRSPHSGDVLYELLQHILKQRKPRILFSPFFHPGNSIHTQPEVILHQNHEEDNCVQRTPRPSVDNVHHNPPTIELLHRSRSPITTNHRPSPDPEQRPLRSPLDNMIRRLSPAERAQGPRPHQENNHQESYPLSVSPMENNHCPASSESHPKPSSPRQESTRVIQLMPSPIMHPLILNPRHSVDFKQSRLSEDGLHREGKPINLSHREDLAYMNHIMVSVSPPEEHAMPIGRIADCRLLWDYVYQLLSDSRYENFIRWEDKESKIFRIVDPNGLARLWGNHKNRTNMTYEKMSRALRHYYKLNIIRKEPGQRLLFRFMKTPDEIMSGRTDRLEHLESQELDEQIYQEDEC

ETV5, sequence (P41161 whole entry): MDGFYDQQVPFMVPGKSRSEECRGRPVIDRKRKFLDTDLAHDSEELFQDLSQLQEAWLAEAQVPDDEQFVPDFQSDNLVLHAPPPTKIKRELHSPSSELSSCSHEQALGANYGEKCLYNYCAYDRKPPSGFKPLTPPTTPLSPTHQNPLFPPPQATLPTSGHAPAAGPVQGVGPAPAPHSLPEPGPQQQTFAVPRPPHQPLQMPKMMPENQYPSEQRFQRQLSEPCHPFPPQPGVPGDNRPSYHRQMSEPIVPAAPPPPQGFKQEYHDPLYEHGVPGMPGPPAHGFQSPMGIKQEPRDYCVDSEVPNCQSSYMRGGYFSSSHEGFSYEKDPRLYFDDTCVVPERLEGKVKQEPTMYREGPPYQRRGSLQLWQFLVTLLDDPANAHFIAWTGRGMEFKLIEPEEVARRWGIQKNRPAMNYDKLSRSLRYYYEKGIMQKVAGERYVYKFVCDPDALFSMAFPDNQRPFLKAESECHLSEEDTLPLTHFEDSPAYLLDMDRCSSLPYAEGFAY
ELF4, sequence (Q99607 whole entry): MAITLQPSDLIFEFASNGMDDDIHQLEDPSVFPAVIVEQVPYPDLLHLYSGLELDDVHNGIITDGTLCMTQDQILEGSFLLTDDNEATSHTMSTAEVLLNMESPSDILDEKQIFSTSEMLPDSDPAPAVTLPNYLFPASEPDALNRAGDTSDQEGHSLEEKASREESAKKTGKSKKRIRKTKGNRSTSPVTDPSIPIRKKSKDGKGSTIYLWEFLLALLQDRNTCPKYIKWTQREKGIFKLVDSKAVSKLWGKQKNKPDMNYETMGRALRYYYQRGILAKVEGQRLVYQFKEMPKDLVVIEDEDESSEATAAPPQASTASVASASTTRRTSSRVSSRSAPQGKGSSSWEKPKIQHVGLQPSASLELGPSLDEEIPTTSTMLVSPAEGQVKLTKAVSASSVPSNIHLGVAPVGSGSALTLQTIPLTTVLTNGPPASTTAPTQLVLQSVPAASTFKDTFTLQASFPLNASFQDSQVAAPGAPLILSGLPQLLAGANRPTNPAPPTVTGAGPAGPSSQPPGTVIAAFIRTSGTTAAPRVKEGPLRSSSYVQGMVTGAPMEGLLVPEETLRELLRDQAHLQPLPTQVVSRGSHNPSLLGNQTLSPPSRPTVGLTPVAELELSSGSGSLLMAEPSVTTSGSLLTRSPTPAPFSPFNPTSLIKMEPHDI
ETV1, sequence (P50549 whole entry): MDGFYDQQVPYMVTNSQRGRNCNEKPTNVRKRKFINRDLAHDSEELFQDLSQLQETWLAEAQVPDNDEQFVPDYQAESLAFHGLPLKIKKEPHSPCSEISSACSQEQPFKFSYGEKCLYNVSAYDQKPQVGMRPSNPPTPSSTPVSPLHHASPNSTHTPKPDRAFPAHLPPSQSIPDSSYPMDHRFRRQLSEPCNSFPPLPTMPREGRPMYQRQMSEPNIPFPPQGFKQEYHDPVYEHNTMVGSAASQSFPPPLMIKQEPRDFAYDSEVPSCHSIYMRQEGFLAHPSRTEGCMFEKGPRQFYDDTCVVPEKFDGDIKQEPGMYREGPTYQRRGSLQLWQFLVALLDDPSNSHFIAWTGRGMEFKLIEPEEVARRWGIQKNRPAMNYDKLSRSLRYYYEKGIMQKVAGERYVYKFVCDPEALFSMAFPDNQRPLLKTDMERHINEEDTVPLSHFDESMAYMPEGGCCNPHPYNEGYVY
CRX, sequence (O43186 whole entry): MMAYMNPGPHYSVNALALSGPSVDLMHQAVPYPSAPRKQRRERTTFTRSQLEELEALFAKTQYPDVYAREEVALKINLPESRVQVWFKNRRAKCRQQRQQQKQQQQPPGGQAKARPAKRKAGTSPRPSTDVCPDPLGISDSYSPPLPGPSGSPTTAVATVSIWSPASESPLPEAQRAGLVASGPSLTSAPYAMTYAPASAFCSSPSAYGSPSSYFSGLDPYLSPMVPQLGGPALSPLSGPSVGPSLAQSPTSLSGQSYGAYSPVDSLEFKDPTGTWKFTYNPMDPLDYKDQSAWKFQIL

As to TCTCTG, the binding signal is 1.53 fold enrichment (6-mer frequency, TF over GST control) in test [1]; 1.43 fold enrichment (6-mer frequency, TF over GST control) in [2]; 1.73 fold enrichment (6-mer frequency, TF over GST control) in [3]; 1.59 fold enrichment (6-mer frequency, TF over GST control) in test [4]; 1.58 fold enrichment (6-mer frequency, TF over GST control) in [5]; 1.69 fold enrichment (6-mer frequency, TF over GST control) in [6]. In addition, the binding signal in test [7] was 1.45 fold enrichment (6-mer frequency, TF over GST control); in test [8], 1.37 fold enrichment (6-mer frequency, TF over GST control); in test [9], 1.49 fold enrichment (6-mer frequency, TF over GST control); in test [10], 1.46 fold enrichment (6-mer frequency, TF over GST control); in [11], 1.49 fold enrichment (6-mer frequency, TF over GST control); in [12], 1.49 fold enrichment (6-mer frequency, TF over GST control). Also, the binding signal in test [13] is 1.61 fold enrichment (6-mer frequency, TF over GST control); in [14], 1.5 fold enrichment (6-mer frequency, TF over GST control); in [15], 1.29 fold enrichment (6-mer frequency, TF over GST control); in [16], 1.42 fold enrichment (6-mer frequency, TF over GST control); in test [17], 1.48 fold enrichment (6-mer frequency, TF over GST control); in test [18], 1.52 fold enrichment (6-mer frequency, TF over GST control).

These data come from PMC7862700, “An all-to-all approach to the identification of sequence-specific readers for epigenetic DNA modifications on cytosine”.
